# ChEMBL document CHEMBL3988442, “University of Dundee, Small-Polar-MMV Screening Library” (2021)
# For some assays here: Measured potencies and affinities stand elsewhere.
# What was measured:
# Set-up in all cases: scale not given: direction of the effect not stated beside the values
# [1] = target: Protein translocase subunit SecA (Escherichia coli (strain K12)) (UniProt P10408); assay: Assay to Identify E. coli SecA ATPase Inhibitors; type: functional; conditions: 30 µM
# [2] = target: T1, Ubiquitin-activating enzyme e1, putative (Leishmania donovani (strain BPK282A1)) (UniProt E9BSI1); assay: Leishmania donovani Ubiquitin Activating Enzyme (LdE1); type: functional; conditions: 30 µM
# T1 sequence (whole entry): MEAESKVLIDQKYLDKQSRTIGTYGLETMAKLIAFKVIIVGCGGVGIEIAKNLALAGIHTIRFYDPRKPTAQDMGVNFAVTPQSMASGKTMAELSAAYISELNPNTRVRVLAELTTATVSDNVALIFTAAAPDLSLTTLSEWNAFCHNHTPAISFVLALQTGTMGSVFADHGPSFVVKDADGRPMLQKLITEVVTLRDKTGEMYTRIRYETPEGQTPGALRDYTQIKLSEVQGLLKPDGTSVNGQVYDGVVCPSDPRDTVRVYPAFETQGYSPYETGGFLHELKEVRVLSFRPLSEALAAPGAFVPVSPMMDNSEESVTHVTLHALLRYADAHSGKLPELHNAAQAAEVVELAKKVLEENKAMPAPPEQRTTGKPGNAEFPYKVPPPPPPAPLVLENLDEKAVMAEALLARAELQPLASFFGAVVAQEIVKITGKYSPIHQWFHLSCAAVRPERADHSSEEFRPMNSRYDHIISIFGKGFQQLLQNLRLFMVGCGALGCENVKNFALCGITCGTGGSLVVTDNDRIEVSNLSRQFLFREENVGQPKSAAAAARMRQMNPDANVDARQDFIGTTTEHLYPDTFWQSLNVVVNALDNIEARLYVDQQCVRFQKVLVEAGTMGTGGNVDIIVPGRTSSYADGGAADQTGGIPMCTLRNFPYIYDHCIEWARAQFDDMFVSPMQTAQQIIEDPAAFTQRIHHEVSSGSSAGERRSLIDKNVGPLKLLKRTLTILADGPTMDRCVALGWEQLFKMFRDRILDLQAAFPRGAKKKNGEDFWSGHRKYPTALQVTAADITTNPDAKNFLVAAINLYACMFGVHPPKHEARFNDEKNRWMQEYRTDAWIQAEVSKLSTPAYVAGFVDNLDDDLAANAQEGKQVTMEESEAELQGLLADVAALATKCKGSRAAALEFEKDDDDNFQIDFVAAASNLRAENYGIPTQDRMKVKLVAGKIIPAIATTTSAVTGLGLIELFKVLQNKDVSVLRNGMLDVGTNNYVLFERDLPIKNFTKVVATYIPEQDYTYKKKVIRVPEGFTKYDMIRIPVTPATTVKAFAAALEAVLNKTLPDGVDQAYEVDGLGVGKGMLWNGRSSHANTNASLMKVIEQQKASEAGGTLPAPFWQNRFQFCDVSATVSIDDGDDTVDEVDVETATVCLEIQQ
# [3] = target: AMP-activated protein kinase, AMPK (Homo sapiens) (UniProt P54646+O43741+P54619+Q9UGJ0+Q9Y478+Q13131+Q9UGI9); assay: AMP-dependent Kinase enzyme assay. An in vitro enzyme assay that detects ADP turnover that is directly proportional to AMPK activity. This uses naive AMPK that is activated during the assay with MK-8722; type: functional; conditions: 30 µM
# [4] = target: Sialic acid-binding Ig-like lectin 9 (Homo sapiens) (UniProt Q9Y336); assay: Hs-Siglec9 ALPHAscreen SOP 20170721; conditions: 10 µM
# Chain of Sialic acid-binding Ig-like lectin 9 (Homo sapiens) (Q9Y336 whole entry): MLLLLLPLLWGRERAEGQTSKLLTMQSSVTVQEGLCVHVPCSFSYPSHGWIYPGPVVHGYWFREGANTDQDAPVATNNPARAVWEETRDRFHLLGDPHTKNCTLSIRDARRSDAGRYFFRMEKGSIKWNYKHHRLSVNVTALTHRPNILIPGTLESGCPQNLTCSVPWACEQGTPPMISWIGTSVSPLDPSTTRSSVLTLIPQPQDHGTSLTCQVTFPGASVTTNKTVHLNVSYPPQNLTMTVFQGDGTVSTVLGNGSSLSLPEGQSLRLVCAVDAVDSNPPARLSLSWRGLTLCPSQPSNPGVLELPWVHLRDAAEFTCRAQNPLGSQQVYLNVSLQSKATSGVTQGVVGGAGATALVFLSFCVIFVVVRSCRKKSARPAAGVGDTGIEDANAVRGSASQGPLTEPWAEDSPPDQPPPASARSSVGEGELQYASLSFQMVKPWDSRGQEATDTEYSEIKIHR
# Trypanosoma cruzi = assay: Trypanosoma cruzi phosphomannomutase and mannose-1-phosphate guanylyltransferase assay; type: functional; conditions: 10 µM
# [5] = target: T2, Arginase-2, mitochondrial (Homo sapiens) (UniProt P78540); assay: in vitro enzyme assay to detect the production of urea directly proportional to the activity of Arginase II; type: functional; conditions: 33.3 µM; note: in the data most compounds retested in dose-response had high values
# T2 sequence (whole entry): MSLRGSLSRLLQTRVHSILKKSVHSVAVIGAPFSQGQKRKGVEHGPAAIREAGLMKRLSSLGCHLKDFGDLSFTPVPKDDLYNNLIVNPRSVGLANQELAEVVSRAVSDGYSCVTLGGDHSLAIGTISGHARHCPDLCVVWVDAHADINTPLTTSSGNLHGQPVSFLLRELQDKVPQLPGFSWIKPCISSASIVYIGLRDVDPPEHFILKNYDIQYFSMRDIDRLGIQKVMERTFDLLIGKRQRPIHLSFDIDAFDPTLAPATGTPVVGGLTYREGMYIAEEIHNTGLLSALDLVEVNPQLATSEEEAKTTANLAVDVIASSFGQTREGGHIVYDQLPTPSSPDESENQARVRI
# [6] = target: T3, Proteasome subunit beta (Trypanosoma cruzi) (UniProt O96673); assay: Trypanosoma cruzi proteasome chymotrypsin-like activity (TcProtChymo) assay.; note: in the data most compounds retested in dose-response had high values; type: functional; conditions: 9.37 µM
# T3 sequence (whole entry): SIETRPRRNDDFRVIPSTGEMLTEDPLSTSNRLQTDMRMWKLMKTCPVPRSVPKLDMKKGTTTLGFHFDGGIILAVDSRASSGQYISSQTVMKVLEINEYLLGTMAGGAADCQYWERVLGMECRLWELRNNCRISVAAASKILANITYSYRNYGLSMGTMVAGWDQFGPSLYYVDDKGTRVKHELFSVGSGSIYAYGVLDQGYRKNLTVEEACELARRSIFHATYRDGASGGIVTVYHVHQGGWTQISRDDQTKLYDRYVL
# Homo sapiens = species: Homo sapiens; assay: To identify inhibition of the IFN signalling (Jak-Stat) pathway via expression of an eGFP reporter gene under the control of an IFN-stimulated response element (ISRE) containing MxA promoter.; type: functional; conditions: 30 µM
# [7] = target: T4, Tyrosyl-tRNA synthetase, putative (Trypanosoma cruzi (strain CL Brener)) (UniProt Q4DSP6); assay: Trypanosoma cruzi tyrosyl tRNA synthetase (TcYRS) _High Tyrosine SOP; type: functional; conditions: 30 µM; note: in the data most compounds retested in dose-response had high values
# T4 sequence (whole entry): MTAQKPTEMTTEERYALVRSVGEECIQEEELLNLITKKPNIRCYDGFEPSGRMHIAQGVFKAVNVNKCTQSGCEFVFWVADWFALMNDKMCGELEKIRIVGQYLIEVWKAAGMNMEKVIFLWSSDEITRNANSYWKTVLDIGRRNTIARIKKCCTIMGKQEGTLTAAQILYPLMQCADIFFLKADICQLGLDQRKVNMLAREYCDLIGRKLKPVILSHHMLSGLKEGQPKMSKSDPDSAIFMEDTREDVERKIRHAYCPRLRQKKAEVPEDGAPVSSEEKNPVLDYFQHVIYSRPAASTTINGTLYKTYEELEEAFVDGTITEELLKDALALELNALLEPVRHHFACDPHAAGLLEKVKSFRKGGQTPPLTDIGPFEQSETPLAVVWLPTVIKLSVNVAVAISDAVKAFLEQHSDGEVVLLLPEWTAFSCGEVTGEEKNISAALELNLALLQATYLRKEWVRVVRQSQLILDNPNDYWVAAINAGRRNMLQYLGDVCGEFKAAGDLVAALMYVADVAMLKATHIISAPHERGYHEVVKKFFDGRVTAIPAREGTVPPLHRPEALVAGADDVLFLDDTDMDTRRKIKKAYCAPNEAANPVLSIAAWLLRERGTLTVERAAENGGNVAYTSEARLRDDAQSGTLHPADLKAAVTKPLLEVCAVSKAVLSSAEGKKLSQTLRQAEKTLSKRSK
# [8] = target: T4, Tyrosyl-tRNA synthetase, putative (Trypanosoma cruzi (strain CL Brener)); assay: Trypanosoma cruzi tyrosyl tRNA synthetase (TcYRS) SOP; type: functional; conditions: 30 µM
# [9] = target: Chromo domain-containing protein 1 (Saccharomyces cerevisiae (strain ATCC 204508 / S288c) (Baker's yeast)) (UniProt P32657); assay: ScCHD-1 Enzyme Inhibition Assay; type: functional; conditions: 30 µM; note: in the data most compounds retested in dose-response had high values
# Chain of Chromo domain-containing protein 1 (Saccharomyces cerevisiae (strain ATCC 204508 / S288c) (Baker's yeast)) (P32657 whole entry, the tested form may be a part): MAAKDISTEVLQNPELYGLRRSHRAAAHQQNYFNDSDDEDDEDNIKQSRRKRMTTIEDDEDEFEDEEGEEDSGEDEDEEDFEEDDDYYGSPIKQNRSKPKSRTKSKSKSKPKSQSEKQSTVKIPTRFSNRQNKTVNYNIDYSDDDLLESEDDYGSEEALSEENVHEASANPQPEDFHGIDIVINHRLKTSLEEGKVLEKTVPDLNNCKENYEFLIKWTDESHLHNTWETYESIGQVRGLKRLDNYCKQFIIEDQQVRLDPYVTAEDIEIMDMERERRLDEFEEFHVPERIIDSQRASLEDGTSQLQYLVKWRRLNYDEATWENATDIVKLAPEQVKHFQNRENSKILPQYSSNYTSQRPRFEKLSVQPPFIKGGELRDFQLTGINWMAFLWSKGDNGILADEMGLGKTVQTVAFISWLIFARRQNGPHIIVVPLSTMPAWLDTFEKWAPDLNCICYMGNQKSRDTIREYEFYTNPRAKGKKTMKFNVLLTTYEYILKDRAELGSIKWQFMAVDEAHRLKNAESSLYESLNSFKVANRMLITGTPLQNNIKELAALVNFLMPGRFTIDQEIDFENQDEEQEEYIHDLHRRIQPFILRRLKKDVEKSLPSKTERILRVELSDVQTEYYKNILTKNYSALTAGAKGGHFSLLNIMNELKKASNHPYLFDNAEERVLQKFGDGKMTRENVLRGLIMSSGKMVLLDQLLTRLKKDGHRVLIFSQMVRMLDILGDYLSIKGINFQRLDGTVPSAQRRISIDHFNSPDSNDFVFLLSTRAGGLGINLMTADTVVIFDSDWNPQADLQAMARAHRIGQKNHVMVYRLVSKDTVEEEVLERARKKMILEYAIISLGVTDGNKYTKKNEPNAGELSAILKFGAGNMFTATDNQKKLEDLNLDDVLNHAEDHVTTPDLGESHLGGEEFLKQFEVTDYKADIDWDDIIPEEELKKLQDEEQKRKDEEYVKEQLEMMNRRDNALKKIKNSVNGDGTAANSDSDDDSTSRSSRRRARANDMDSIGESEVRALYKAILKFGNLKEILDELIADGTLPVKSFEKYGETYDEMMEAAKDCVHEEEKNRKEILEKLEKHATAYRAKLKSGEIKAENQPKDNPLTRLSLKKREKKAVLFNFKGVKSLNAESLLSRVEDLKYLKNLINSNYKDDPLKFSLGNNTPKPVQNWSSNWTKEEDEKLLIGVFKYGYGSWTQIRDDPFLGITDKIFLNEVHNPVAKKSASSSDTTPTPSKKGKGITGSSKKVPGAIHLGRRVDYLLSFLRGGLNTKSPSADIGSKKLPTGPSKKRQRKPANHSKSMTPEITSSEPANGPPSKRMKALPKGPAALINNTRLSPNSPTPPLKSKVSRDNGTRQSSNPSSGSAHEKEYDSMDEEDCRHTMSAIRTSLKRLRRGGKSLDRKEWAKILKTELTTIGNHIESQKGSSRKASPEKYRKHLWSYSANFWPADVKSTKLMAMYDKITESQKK
# Chain of Protein translocase subunit SecA (Escherichia coli (strain K12)) (P10408 whole entry): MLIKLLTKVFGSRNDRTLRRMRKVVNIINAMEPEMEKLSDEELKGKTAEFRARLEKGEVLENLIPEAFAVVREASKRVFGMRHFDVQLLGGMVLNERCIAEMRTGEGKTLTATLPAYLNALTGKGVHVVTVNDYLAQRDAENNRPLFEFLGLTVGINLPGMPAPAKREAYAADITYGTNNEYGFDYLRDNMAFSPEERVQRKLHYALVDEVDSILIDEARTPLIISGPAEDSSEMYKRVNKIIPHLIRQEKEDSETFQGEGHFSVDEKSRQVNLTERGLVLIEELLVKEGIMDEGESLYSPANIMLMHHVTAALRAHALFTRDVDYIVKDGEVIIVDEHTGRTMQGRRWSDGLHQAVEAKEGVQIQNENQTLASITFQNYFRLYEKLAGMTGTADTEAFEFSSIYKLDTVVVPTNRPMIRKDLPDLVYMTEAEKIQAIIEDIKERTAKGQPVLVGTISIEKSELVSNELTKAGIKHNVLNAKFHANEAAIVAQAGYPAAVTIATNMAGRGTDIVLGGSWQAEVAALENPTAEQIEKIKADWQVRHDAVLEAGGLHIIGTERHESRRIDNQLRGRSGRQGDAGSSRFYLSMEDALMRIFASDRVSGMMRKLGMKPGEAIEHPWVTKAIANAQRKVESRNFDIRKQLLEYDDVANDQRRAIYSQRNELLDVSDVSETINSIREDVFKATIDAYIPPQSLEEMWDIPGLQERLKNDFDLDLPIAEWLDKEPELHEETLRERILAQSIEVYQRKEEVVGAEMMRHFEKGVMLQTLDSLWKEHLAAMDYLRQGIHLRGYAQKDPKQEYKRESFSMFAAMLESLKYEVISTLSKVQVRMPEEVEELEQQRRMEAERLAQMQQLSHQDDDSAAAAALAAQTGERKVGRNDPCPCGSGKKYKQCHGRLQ
Compound,Percent Effect [1] [%],Percent Effect [2] [%],Percent Effect [3] [%],Percent Effect [4] [%],Percent Effect (Trypanosoma cruzi) [%],Percent Effect [5] [%],Percent Effect [6] [%],Percent Effect (Homo sapiens) [%],Percent Effect [7] [%],Percent Effect [8] [%],Percent Effect [9] [%]
CNS(=O)(=O)c1ccc(C(=O)N2CCCC2c2ccccc2)o1 (configuration not stated),-6.62,13.2,2.8,2.47,2.15,-3.6,-2.96,-6.57,6.4,18.5,1
CN(C)C(=O)CO[C@H]1CN(Cc2ccc(F)cc2)[C@@H]2CCCO[C@H]12,-4.67,10.4,1.52,9.7,4.23,2.76,15.3,-1.14,5.38,11.1,-1.79
O=C(C1COCCO1)N1CCN(Cc2ccc3c(c2)CCO3)CC1 (configuration not stated),-1.12,-5.26,-0.262,5.55,1.21,-2.52,-0.0846,-4.94,3.45,3.7,-2.12
CCc1cc(NC2CCN(S(C)(=O)=O)CC2)n2nc(C)c(C)c2n1,0.159,4.17,4.89,-1.11,-4.37,-2.21,22.6,5.75,-10.5,2.56,-1.42
COc1ccc(C2C3=C(COC3=O)Nc3[nH]nc(C)c32)cc1OC (configuration not stated),2.08,6.67,9.48,-1.62,-6.68,-10.7,12.8,8.17,5.29,10.3,-11
CCc1ccc(C2CCCCCN2Cc2nc(CCOC)no2)o1 (configuration not stated),-1.49,2.6,3.4,5.24,3.05,-9.65,16.5,19.7,-14,-18.5,-9.18
CC(C)N1CCCC(CCCc2ccccn2)(C(=O)O)C1 (configuration not stated),-3.09,6.76,15.5,0.499,-1.98,-0.696,12.3,-2.07,10.8,14.3,4.56
CCN(Cc1ccco1)C(=O)c1cc(OC)c2c(c1)OCCO2,-1.97,-2.63,6.68,5.11,-0.487,3.55,9.88,-7.24,0,2.6,-1.38
CC(C)c1nc(C2CCCN2C(=O)c2nccnc2N)no1 (configuration not stated),-6.3,16.2,-11,23.1,4.18,-4.99,6.1,12.1,6.93,23.2,-5.79
Cc1occc1C(=O)Nc1ccnc(OC2CCOC2)c1 (configuration not stated),-0.474,6.94,-7.48,6.54,4.57,7.95,14.7,3.88,-2.1,2.56,-2.37
Cc1ccc(CNC2CCN(CCc3ccncc3)CC2)s1,-6.73,-5.41,-1.83,2.51,-1.76,5.42,7.86,1.37,7.92,8.54,-4.89
c1cc(CNCc2ccc3c(c2)CCO3)cc(N2CCOCC2)n1,-6.07,5.41,-3.9,-3.3,-3.03,0.744,6.27,2.63,2.15,6.17,-4.71
CN(C)S(=O)(=O)N1CCCC1CC(=O)c1cccs1 (configuration not stated),2.35,2.7,-3.98,2.64,1.74,11.9,-0.862,16.6,-2.65,4.88,-1.64
CCOc1ccc(N2CCCN=C2NC(=O)c2cccc(Cl)c2)cc1,-0.891,5.2,1.42,2.2,-4.62,-13.8,14.6,1.55,3.23,13.6,0.903
O=C(CN1C=Nc2ccccc2S1(=O)=O)NCCc1cccs1,-6.39,13.2,-6.07,5.67,3.08,5.04,9.56,5.08,8.37,25.9,-10.2
CCSCCC(=O)Nc1ncn(CC(=O)NCc2ccccc2)n1,-4.92,16,-4.62,16.7,8.86,3.65,25.1,5.59,12.6,28.4,-2.42
CN(C)C(=O)Cc1nc(CN2CCOC(Cn3cccn3)C2)cs1 (configuration not stated),1.53,0,-0.58,-0.357,-1.46,0,10.6,-2.04,0,0,1.28
COc1ccc(C(=O)NS(=O)(=O)c2cncc(Br)c2)cc1OC,-6.13,-5.41,-4.05,9.13,-2.51,0,2.07,24.4,2.65,0,-1.34
CN(C)C(CNS(=O)(=O)c1ccc(F)cc1F)c1cccn1C (configuration not stated),-6.84,8.22,2.21,-1,-4.9,2.73,10.8,13.6,4.3,12.5,-4.19
Cc1ccc(NC(=O)N(C)Cc2cnn(C)c2)cc1OCC(F)F,-9.52,2.7,-18.9,28,12.4,-11.2,6.67,11.9,3.45,23.5,-16.1
Cc1ccc(C2CCCN2Cc2nc3c(cnn3C)c(=O)[nH]2)cc1C (configuration not stated),-4.42,27.9,-6.55,-1.46,5.19,-1.52,13.8,4.19,7.39,24.1,-5.15
Cc1cc(C[C@@H]2COC[C@@H]2NC(=O)CN2CCCC2)on1,-4.18,2.74,1.08,-9.23,1.96,-1.82,-4.61,18.8,5.38,10,-4.15
